USP1-UAF1 inh: blocks the human USP1/UAF1 deubiquitinase complex. recombinant USP1/UAF1, Ub-Rhodamine cleavage fluorescence. O94782. Potency, µM (top dose mostly 57.1 µM), for the others: at the highest dose activity change, negative = inhibition, usual class: inhibitors. 0.23% of 390,000 active; also: potency is read from the fitted curve at half-maximal effect; nearly all actives have a fitted effect of over 60% in size
Target sequence (O94782 whole entry, looked up): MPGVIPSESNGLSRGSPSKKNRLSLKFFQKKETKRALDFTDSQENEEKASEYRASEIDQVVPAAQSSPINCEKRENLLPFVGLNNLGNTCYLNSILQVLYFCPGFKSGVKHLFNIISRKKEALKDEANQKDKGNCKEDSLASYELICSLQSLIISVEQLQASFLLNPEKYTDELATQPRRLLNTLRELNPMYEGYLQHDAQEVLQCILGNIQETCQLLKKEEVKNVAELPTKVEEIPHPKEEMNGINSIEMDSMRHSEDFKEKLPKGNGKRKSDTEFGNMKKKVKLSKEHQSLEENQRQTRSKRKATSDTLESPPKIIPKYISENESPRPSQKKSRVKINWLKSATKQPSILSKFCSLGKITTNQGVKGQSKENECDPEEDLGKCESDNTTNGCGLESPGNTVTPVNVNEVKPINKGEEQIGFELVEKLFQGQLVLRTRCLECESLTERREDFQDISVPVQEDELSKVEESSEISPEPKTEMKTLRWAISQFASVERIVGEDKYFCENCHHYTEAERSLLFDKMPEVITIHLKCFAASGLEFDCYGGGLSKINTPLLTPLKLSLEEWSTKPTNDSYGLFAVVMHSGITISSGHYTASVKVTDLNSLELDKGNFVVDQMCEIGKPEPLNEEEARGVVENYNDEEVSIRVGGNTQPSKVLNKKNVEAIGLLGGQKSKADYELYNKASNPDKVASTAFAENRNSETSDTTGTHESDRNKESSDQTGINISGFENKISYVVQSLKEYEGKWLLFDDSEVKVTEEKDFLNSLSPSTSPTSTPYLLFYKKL
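Step one: compound is pinned into 1nM USP1/UAF1 in HEPES pH 7.8 buffer with TCEP. Step two: 15 min room-temperature incubation. Step three: Ub-Rho (150nM final) starts cleavage, tracked by fluorescence over six one-minute reads.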
Tau fluor cs: counter-screen for tau fibril formation inhibitors; tau K18 P301L Alexa594 fluorescence, heparin fibrillization; Potency, µM (top dose mostly 57.7 µM), for inactives: at the highest dose activity change, negative = decrease; 0.93% of 280,000 active; also: potency is read from the fitted curve at half-maximal effect; nearly all actives have a fitted effect of over 55% in size
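Human tau K18 P301L (15 uM unlabeled, 0.24 uM Alexa 594-labeled) in 100 mM sodium acetate pH 7 with 20 uM heparin, 6 hr at 37 C. ThT 30 uM added, 1 hr ambient; Alexa 594 FP and total fluorescence read at 555/632 nm.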
Tau fibril ThT: tau fibrillization inhibition (ThT binding); 2.1% of 270,000 active; recombinant tau K18 P301L (four-repeat tau fragment), heparin-induced fibrillization, ThT fluorescence; AID 1460; P10636; Potency, µM (doses to about 57.4 µM), for the others: at the highest dose activity, negative = inhibition, actives largely listed as inhibitors; also: potency is read from the fitted curve at half-maximal effect; nearly all actives have a fitted effect of over 55% in size
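In this qHTS, human K18 P301L tau is incubated with compound and heparin for 6 hr at 37 C, and Thioflavin T fluorescence then reports fibril load.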
Tau fibril FP: blocks human tau fibril formation measured by polarization. P10636. K18 P301L tau heparin fibrillization, Alexa594 FP, 6 h. Potency, µM (highest dose often 57.7 µM), for inactives: top-dose activity, negative = inhibition, most hits filed as inhibitors. 0.39% of 280,000 active; also: potency is read from the fitted curve at half-maximal effect; nearly all actives have a fitted effect of over 55% in size
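K18 P301L tau (15 uM unlabeled/0.24 uM Alexa 594-labeled, final) + compound + heparin 20 uM final; 100 mM NaOAc pH 7; 6 hr 37 C; ThT 30 uM final added, 1 hr RT; FP ex 555/em 632 nm.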
Coupling enz: counter-screen for Giardia aldolase inhibitors: coupling enzyme system. coupling enzyme system counterscreen, AmpLite Red fluorescence. activity change, negative = inhibition, % at 58.2 µM, hits read low. 0.67% of 290,000 active. AID 2472; in the data active = activity change below about -30%
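Counterscreen lacking aldolase: glyceraldehyde-3-phosphate coupling-enzyme reagent preincubated 10 min at RT with compound (at 57.5 uM final), then substrate/coupling system with AmpLite Red added; fluorescence read at 525/598 nm after 20 min RT.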
The depositor's hits bear a star; ? = inconclusive; . = no result shown; ! = a repeat was not active; [ ] = remark or other dose. Hits are enriched below; roughly 2.3% of the tested compounds scored in any of these assays. Unless noted, calls follow the shape of the dose curve; as a rule, active = well fitted curve in the direction sought with a large enough effect; inconclusive = small, poorly fitted or top-dose-only effect, or another doubt; inactive = no such curve, though single readings can be large; an effect the other way counts as inactive or inconclusive. % is scaled to controls: 0 for no effect and ±100 for the full control effect.

SMILES | USP1-UAF1 inh | Tau fluor cs | Tau fibril ThT | Tau fibril FP | Coupling enz
COc1ccc2c(CNCc3ccccc3OC)c(C(=O)O)n(Cc3ccc(F)cc3Cl)c2c1 | -9% | -7% | -8% | -2% | .
Cc1cc(Cl)ccc1OCC(=O)N1CCC(c2nc3ccccc3s2)CC1 | -20% | -11% | ? | -1% | .
CCC(CO)Nc1ccc(-c2n[nH]c(=O)c3ccccc23)cc1[N+](=O)[O-] (stereo not drawn) | -24% | . | . | . | 5
O=C(Cc1ccccc1)NC1CC(=O)N(c2ccccc2)C1 (stereo not drawn) | 39% | 0% | -5% | -6% | .
COC(=O)C1=C(C(=O)OC)[C@@H]2N(C)c3ccccc3[C@@]23C[C@@H](C(=O)OC)N(S(=O)(=O)c2c(C)noc2C)C3=N1 | . | -6%[11.6 µM] | 0%[11.5 µM] | -2%[11.6 µM] | 0
O=c1ccn(-c2cccc(C(F)(F)F)c2)nc1-c1ccn(-c2ccccc2F)n1 | -11% | -4% | 3% | 2% | -43*
Cc1ccc(CC(=O)Nc2c(C(=O)N3CCN(c4ccccc4)CC3)oc3ccccc23)cc1 | -10% | -4% | -8% | 12% | .
O=C(Nc1ccc(N2CCOCC2)cc1N1CCOCC1)c1ccc([N+](=O)[O-])cc1 | -16% | -12% | ? | 6% | 2
CC1(OC(=O)CCc2ccccc2)C(=O)C=C2C=C(c3ccc(C#N)cc3)N(c3ccccc3)C=C2C1=O (stereo not drawn) | -14% | -1%[11.6 µM] | 13µM*! | ? | 1
COc1ccc(-c2nc(SCC(=O)Nc3ccc4c(c3)OCO4)c(-c3ccc(OC)cc3)[nH]2)cc1 | ? | ? | -10% | 3% | .
Cc1cc2nc(CS)[nH]c2cc1C | ? | -26% | 32µM* | -3% | -1
COc1cc2c(C#N)c(N3CCCC3)nc(N)c2c(N)n1 | 7.9µM* | ? | ? | 11% | -31*
CCOC(=O)c1cnc2ccc(C(=O)OC)cc2c1Nc1cccc(C(=O)O)c1 | 0% | -8% | -7% | -5% | -1
COc1cc2c(C#N)c(N3CCN(c4ccccc4OC)CC3)nc(N)c2c(N)n1 | -6% | 13µM*[quencher] | 18µM* | -10% | -52*
CSc1nc2ccc(NS(=O)(=O)c3c(Cl)cccc3Cl)cc2s1 | -9% | 10µM*[quencher] | ? | -3% | -17
O=C(/C(=C/O)N=Nc1ccccc1)c1ccc(Cl)cc1 | -13% | -25% | ? | -8% | 1
C[C@@H]1CCCCO[C@@H](CN(C)C(=O)Cc2ccccc2)[C@@H](C)CN([C@H](C)CO)C(=O)c2cc(NC(=O)C3CCCCC3)ccc2O1 | -34% | . | . | . | .
COC(=O)[C@H](COC(C)(C)C)NC(=O)O[C@@H]1C(=O)c2cc(OC)ccc2O[C@H]1c1cccc(OC)c1 | . | -10% | -5% | -5% | 0
COc1ccc(C2=CC(=O)C=CC2=O)cc1 | . | ? | 14µM* | 35µM* | -36*
COc1ccc(NC(=O)c2cn(CC(C)C)c(=O)c3cc(OC)c(OC)cc23)cc1Cl | -9% | -19% | ? | -9% | .
CC[n+]1ccc(/C=C2\Sc3ccccc3N2CCCS(=O)(=O)[O-])c2ccccc21 | -10% | -7% | ? | 0% | 1
COc1cccc(Nc2nnc(SCc3nc4ccccc4s3)s2)c1 | -8% | 14µM*[quencher] | ? | -13% | 0
COC(=O)C1=C(C(=O)OC)C(c2cc(Br)ccc2O)c2sc(=O)[nH]c2S1 (stereo not drawn) | -25% | ? | 28µM* | -13% | -4
O=c1c2c3c(sc2nnn1Cc1ccc(Br)cc1)CCCC3 | -7% | -26% | -13% | 0% | .
CCOc1cc(/C=N/Nc2ccc(C(=O)O)cc2)ccc1OC(=O)c1ccccc1C | -19% | 0.71µM*[quencher] | . | ? | 0
SMILES | USP1-UAF1 inh | Tau fluor cs | Tau fibril ThT | Tau fibril FP | Coupling enz
CCCc1cc(=O)[nH]c(SCc2nc(-c3ccc(OCC)cc3)no2)n1 | 12% | -6% | -4% | -14% | .
CN1C(=O)/C(=C\c2ccccc2OCc2ccccc2)SC1=S | -14% | . | . | . | 1
Cc1cc(C(=O)COC(=O)c2ccccc2O)c(C)n1CC1CCCO1 (stereo not drawn) | -23% | . | . | . | .
CSc1nnc(-c2ccco2)c(-c2ccco2)n1 | -22% | ? | 13µM* | ? | -34*
O=C(/C=C/NNC(=O)c1ccccc1)c1ccccc1 | -12% | -15% | ? | 8% | -4
COc1ccc(-c2csc(/C(C#N)=C(\O)CSc3nccn3C)n2)cc1OC | -7% | ? | 18µM* | -3% | -15
NC(=O)C1CCN(C2=C(NS(=O)(=O)c3ccc(Br)cc3)C(=O)c3ccccc3C2=O)CC1 | ? | . | . | . | -32*
COc1cc(CNc2ccc3[nH]c(=O)[nH]c3c2)cc(Br)c1OCC(=O)NC(C)(C)C | -3% | ? | ? | 8% | -3
